The list is not random: actives were taken first. Their share in the collection is about 0.82%.
Cardiac RTF inh: cardiac RTF calcium desensitization | IANBD-labeled cardiac RTF, Ca2+ fluorescence | inhibition, % at 7.15 µM | actives 0.12% (n = 340,000) | AID 493244;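 active = inhibition above the mean inhibition of all tested compounds plus 3 SD, cut at about 17% in these data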;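 also: assay run at fixed EC70 calcium of 1.6 mM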
C-LANA FP: inhibitors of KSHV LANA C-terminal domain DNA binding. actives 0.078% (n = 340,000). inhibition, % at 9 µM. MBP-C-LANA/FAM-LBS DNA binding, fluorescence polarization;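 active = highest replicate inhibition at or above 60% at 9 µM, even if other replicates fall short; inactive = all replicates below 60% inhibition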
eLon inh: E. coli protease La inhibition | P0A9M0 | purified E. coli Lon protease, fluorescence polarization | inhibition, % at 7.94 µM | actives 0.42% (n = 360,000); in the data active = inhibition above about 13%, passing the limit was not always enough
RTF Ca sens act: increases calcium sensitivity of human cardiac regulated thin filaments; IANBD-labeled TnC RTF fluorescence at EC20 calcium; 0% EC20 calcium, 100% full calcium; activation, % at 7.2 µM; actives 0.24% (n = 340,000);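 active = activation above the mean over all tested compounds plus 3 SD, cut at about 30% in these data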;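 also: rise in fluorescence read as greater calcium sensitivity of cardiac thin filaments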
Keap1-Nrf2 PPI: disrupts human Keap1 binding to Nrf2 peptide; Q14145; Keap1 Kelch-Nrf2 peptide fluorescence polarization, 1536-well; actives 0.15% (n = 340,000); AID 504523; inhibition, % at 9.4 µM; in the data active = inhibition above about 12%;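 also: human Keap1 Kelch domain with fluorescein labeled Nrf2 9mer peptide probe; higher means more block of Keap1 binding to Nrf2 peptide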
Target sequence (Q14145 whole entry, looked up, the tested form may be a part): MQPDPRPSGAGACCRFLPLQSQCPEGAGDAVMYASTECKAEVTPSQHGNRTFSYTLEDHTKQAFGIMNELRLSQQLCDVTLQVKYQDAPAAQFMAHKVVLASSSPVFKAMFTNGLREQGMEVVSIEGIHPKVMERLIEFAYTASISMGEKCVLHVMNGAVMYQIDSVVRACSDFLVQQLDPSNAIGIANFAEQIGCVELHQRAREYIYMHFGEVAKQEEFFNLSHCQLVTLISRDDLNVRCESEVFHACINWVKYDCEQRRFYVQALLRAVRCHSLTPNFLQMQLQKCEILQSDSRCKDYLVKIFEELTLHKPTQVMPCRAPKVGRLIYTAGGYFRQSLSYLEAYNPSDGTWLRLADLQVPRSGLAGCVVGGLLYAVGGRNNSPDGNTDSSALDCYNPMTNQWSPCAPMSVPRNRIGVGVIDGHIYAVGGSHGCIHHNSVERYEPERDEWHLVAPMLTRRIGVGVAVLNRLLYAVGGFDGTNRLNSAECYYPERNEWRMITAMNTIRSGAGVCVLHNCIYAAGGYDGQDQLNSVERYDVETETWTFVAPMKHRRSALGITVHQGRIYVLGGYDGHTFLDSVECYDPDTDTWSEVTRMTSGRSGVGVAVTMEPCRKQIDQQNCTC
RTF inh confirm: cardiac RTF calcium sensitivity inhibition, confirmation; shares compounds with Cardiac RTF inh; reconstituted cardiac thin filaments, calcium sensitivity fluorescence; inhibition, % at 7.15 µM; actives 8% (n = 360); AID 504635; in the data active = inhibition above about 18%
DNA intercal 2: DNA intercalation in C-LANA counter-screen; shares compounds with C-LANA FP; 20 tested, under 10 active; Acridine orange-DNA displacement, fluorescence polarization; AC50, µM (highest dose often 35 µM); AID 588364;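 active = signal drop with an AC50 no more than ten times the top valid dose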
Keap1 TSA: Keap1 (human) Kelch domain binding; shares compounds with Keap1-Nrf2 PPI; Keap1 Kelch thermal shift, delta Tm; hits give high values; max delta Tm, degrees C; actives 8% (n = 400); AID 651823; in the data active = max delta Tm above about 0.48 degrees C
Sypro dye melt: counter-screen for Keap1 thermal shift hits: dye-only artifacts. shares compounds with Keap1-Nrf2 PPI. Sypro Orange dye-only thermal melt, no protein, delta Tm; top dose 26 µM. delta Tm, degrees C (no concentration beside the values). 140 tested, under 10 active. AID 651858;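 active = at highest dose tested, delta Tm positive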
E coli Lon conf: E. coli Lon inhibition confirmation; shares compounds with eLon inh; purified E. coli Lon, fluorescence polarization; inhibition, % at 7.94 µM; actives 31% (n = 1,400); in the data active = inhibition above about 16%
Hits are given with their value; - = inactive; . = no result given; + = active, no number.

SMILES	Cardiac RTF inh	C-LANA FP	eLon inh	RTF Ca sens act	Keap1-Nrf2 PPI	Keap1 TSA	others
CCOC(=O)c1ccc(S(=O)(=O)N2CC(=O)Nc3ccccc32)cc1	-	-	-	-	-	.
COc1cc(OC)c2ccc(=O)oc2c1C(CC(=O)N1CCCC1)c1ccc2c(c1)OCO2 (stereo unspecified)	-	-	-	-	-	.
O=C(CSCC(=O)Nc1ccccc1)N/N=C/c1c(O)ccc2ccccc12	-	-	-	-	12	-	Sypro dye melt=-
COc1ccccc1N(Cc1ccccc1)S(=O)(=O)c1cccc(C(=O)Nc2ccc(C)cn2)c1	-	-	-	-	-	.
Cc1cc([N+](=O)[O-])cnc1N1CCOCC1	-	-	-	-	-	.
CNc1ccc2c3c(cccc13)C(=O)N(C)C2=O	-	109	+	+	109	-	E coli Lon conf=+
O=S(=O)(O)c1ccc(O)c2cc(Nc3ccccc3)ccc12	105	120	-	-	25	0.97	RTF inh confirm=50
Cc1ccc(C(=O)N2CCN(c3ccccn3)CC2)cc1	-	-	-	-	-	.
O=C(CN1C(=O)C2C3C=CC(C3)C2C1=O)NCc1ccccc1 (stereo unspecified)	-	-	-	-	-	.
CCC(=O)Oc1ccc2c(c1)O/C(=C\c1ccco1)C2=O	.	-	-	.	-	.	DNA intercal 2=-
CCOc1ccc(OCC(=O)N(CCC2=CCCCC2)c2c(N)n(Cc3ccccc3)c(=O)[nH]c2=O)cc1	-	-	-	-	-	.
Cc1cccc(-n2c3nc(=O)[nH]c(=O)c-3cc3cc([N+](=O)[O-])ccc32)c1	-	-	-	-	-	.
O=C(O)CCCCCn1c(SCC(=O)c2ccc(O)c(O)c2)nc2ccsc2c1=O	-	-	-	-	-	.	DNA intercal 2=-
COc1ccc(NS(=O)(=O)c2ccc(F)c(Cl)c2)cn1	-	-	58	-	21	-	E coli Lon conf=-
CC(=O)c1ccc2noc(-c3ccc(Cl)cc3)c2c1	-	-	-	-	-	.
Cc1c(N)cc(N)cc1C(=O)O	-	-	61	-	15	-	E coli Lon conf=-
CC(C)C(C(=O)O)N1C(=O)/C(=C/C=C/c2ccco2)SC1=S (stereo unspecified)	83	107	-	-	13	0.91	RTF inh confirm=40
O=C1C2C3C=CC(CC3)C2C(=O)N1c1ccc(F)cc1 (stereo unspecified)	-	-	-	-	-	.
O=C1c2ccc(-c3ccc4c(c3)C(=O)N(CCCO)C4=O)cc2C(=O)N1CCCO	-	-	-	-	-	.
COc1ccc(S(=O)(=O)NC2CCCCCC2)cc1C(N)=O	-	-	-	-	-	.
Cc1n[nH]c(C)c1N1C(=O)c2cccc3c(N4CCCCCC4)ccc(c23)C1=O	-	-	69	317	16	-	E coli Lon conf=-
O=C1/C(=C/c2ccco2)Oc2c1ccc(O)c2CN1CCCCC1	-	66	-	-	-	.	DNA intercal 2=30µM
NS(=O)(=O)c1cc(C(=O)NC2CCSc3ccccc32)ccc1Cl (stereo unspecified)	31	90	18	-	20	-	RTF inh confirm=-;Sypro dye melt=-;E coli Lon conf=17
CN(C)CCCN1C(=O)C2CCc3[nH]c4ccccc4c3C2C1=O (stereo unspecified)	19	-	24	-	-	.	RTF inh confirm=-;E coli Lon conf=-
COC(=O)c1ccccc1NC(=O)CCS(=O)(=O)c1ccc(Br)cc1	-	-	-	-	-	.	DNA intercal 2=-
CCOC(=O)C1=C(c2ccccc2)OC(N)=C(C#N)C1c1ccc(Cl)s1 (stereo unspecified)	-	-	-	-	-	.
CCCc1cc(=O)[nH]c(SCC(=O)Nc2ncc(S(=O)(=O)c3ccc([N+](=O)[O-])cc3)s2)n1	-	-	-	-	-	.
COc1ccc(N=Nc2nc3cc(Br)c(Br)cc3n2C)c(OC)c1	-	-	163	47	13	-	E coli Lon conf=128
CC1(C)CC(=O)C=C(c2cccc(O)c2)C1=O	-	-	-	-	-	.

Compound activity: PubChem BioAssay, several laboratories
